Test results: PubChem BioAssay AID1159580 (chemical genetic matrix, 2015)
Several values for one entry are separate records, joined by “and”; a condition that tells them apart may be missing. Equal values may be shown once. In all, about 5,500 compounds went through this assay and about 2,000 (36%) were called active. Inconclusive results (about 18%) are left out. No stated cut-off is given here; in the data, active means normalized growth mostly below about 0.91 (no sharp cut-off); inconclusive means no clear call, values can overlap the other calls; inactive means mostly above about 0.92. Some of the results follow.

Experiment: chemical genetic growth profiling, strain panel (AID 1159580);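 further: tested at 20 µM; growth read once vehicle control cultures reached saturation at 30 °C; 1 = growth at the plate median or of vehicle wells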
Conditions: S. cerevisiae deletion strains, growth OD

Measured: normalized growth

COP(=S)(OC)Oc1ccc([N+](=O)[O-])cc1
inactive: locus YAL013W, strain DEP1, stronger effect = lower value 1.03 | locus YAL021C, strain ccr4, stronger effect = lower value 1.01 | locus YAL026C, strain drs2, stronger effect = lower value 0.995 | locus YAL030W, strain snc1, stronger effect = lower value 1 | locus YBL061C, strain skt5, stronger effect = lower value 1 | locus YBR009C, strain hhf1, stronger effect = lower value 0.995 | locus YBR021W, strain FUR4, stronger effect = lower value 1.01 | locus YBR023C, strain chs3, stronger effect = lower value 0.994 | locus YBR171W, strain sec66, stronger effect = lower value 0.994 | locus YBR229C, strain ROT2, stronger effect = lower value 0.96 | locus YBR231C, strain swc5, stronger effect = lower value 0.988 | locus YBR279W, strain paf1, stronger effect = lower value 1 | locus YCL011C, strain gbp2, stronger effect = lower value 0.992 | locus YCL016C, strain dcc1, stronger effect = lower value 0.99 | locus YCL029C, strain bik1, stronger effect = lower value 0.975 | locus YCL061C, strain MRC1, stronger effect = lower value 0.991 | locus YCL069W, strain vba3, stronger effect = lower value 0.996 | locus YCR088W, strain abp1, stronger effect = lower value 0.99 | locus YDL005C, strain med2, stronger effect = lower value 0.991 | locus YDL035C, strain GPR1, stronger effect = lower value 0.988 | locus YDL040C, strain nat1, stronger effect = lower value 0.993 | locus YDL074C, strain BRE1, stronger effect = lower value 0.949 | locus YDL101C, strain DUN1, stronger effect = lower value 0.973 | locus YDL134C, strain PPH21, stronger effect = lower value 0.988 | locus YDL185W, strain tfp1, stronger effect = lower value 0.958 | locus YDL192W, strain arf1, stronger effect = lower value 0.972 | locus YDR001C, strain nth1, stronger effect = lower value 1 | locus YDR069C, strain doa4, stronger effect = lower value 0.956 | locus YDR101C, strain arx1, stronger effect = lower value 0.984 | locus YDR137W, strain rgp1, stronger effect = lower value 0.885 | locus YDR150W, strain NUM1, stronger effect = lower value 0.975 | locus YDR159W, strain sac3, stronger effect = lower value 0.981 | locus YDR162C, strain NBP2, stronger effect = lower value 0.978 | locus YDR195W, strain ref2 1 | locus YDR297W, strain sur2, stronger effect = lower value 0.996 | locus YDR318W, strain mcm21, stronger effect = lower value 0.98 | locus YDR334W, strain swr1, stronger effect = lower value 0.998 | locus YDR335W, strain msn5, stronger effect = lower value 1.01 | locus YDR388W, stronger effect = lower value 0.983 | locus YDR392W, strain spt3, stronger effect = lower value 0.922 | locus YDR502C, strain sam2, stronger effect = lower value 0.971 | locus YEL003W, strain gim4, stronger effect = lower value 0.996 | locus YEL037C, strain rad23, stronger effect = lower value 0.999 | locus YEL061C, strain CIN8 (second series), stronger effect = lower value 1 | locus YEL061C, strain CIN8, stronger effect = lower value 0.976 | locus YER015W, strain faa2, stronger effect = lower value 0.996 | locus YER016W, strain bim1, stronger effect = lower value 0.997 | locus YER110C, stronger effect = lower value 0.963 | locus YER111C, strain swi4, stronger effect = lower value 1 | locus YER155C, strain BEM2 (second series), stronger effect = lower value 0.94 | locus YER155C, strain BEM2, stronger effect = lower value 1.01 | locus YER167W, strain BCK2, stronger effect = lower value 0.979 | locus YFR010W, strain ubp6, stronger effect = lower value 0.999 | locus YGL078C, strain dbp3, stronger effect = lower value 0.985 | locus YGL086W, strain mad1, stronger effect = lower value 0.994 | locus YGL167C, strain pmr1, stronger effect = lower value 0.992 | locus YGL173C, strain kem1, stronger effect = lower value 0.99 | locus YGL227W, strain vid30, stronger effect = lower value 0.993 | locus YGL240W, strain doc1, stronger effect = lower value 0.987 | locus YGL248W, strain PDE1, stronger effect = lower value 0.966 | locus YGL253W, strain hxk2, stronger effect = lower value 0.999 | locus YGR078C, strain PAC10, stronger effect = lower value 0.989 | locus YGR135W, strain pre9, stronger effect = lower value 0.976 | locus YGR229C, strain SMI1, stronger effect = lower value 0.99 | locus YGR252W, strain gcn5, stronger effect = lower value 0.968 | locus YHR013C, strain ard1, stronger effect = lower value 1.02 | locus YHR027C, strain rpn1, stronger effect = lower value 0.987 | locus YHR030C, strain SLT2, stronger effect = lower value 0.998 and 0.993 | locus YHR079C, strain IRE1 (second series), stronger effect = lower value 0.984 | locus YHR079C, strain IRE1, stronger effect = lower value 0.988 | locus YHR094C, strain hxt1, stronger effect = lower value 0.987 | locus YHR129C, strain ARP1, stronger effect = lower value 0.978 | locus YHR142W, strain chs7, stronger effect = lower value 0.965 | locus YHR200W, strain rpn10, stronger effect = lower value 0.987 | locus YIL066C, strain RNR3, stronger effect = lower value 0.967 | locus YIL073C, strain SPO22, stronger effect = lower value 0.993 | locus YIL125W, strain kgd1, stronger effect = lower value 0.971 | locus YIR030C, strain dcg1, stronger effect = lower value 0.98 | locus YJL092W, strain hpr5, stronger effect = lower value 0.996 | locus YJL095W, strain BCK1 (second series), stronger effect = lower value 0.993 | locus YJL095W, strain BCK1, stronger effect = lower value 0.974 and 1.01 | locus YJL115W, strain asf1, stronger effect = lower value 0.986 | locus YJL129C, strain trk1, stronger effect = lower value 0.988 | locus YJL134W, strain LCB3, stronger effect = lower value 0.984 | locus YJL154C, strain vps35, stronger effect = lower value 1 | locus YJL164C, strain tpk1, stronger effect = lower value 0.99 | locus YJL166W, strain qcr8, stronger effect = lower value 0.983 | locus YJL168C, strain set2, stronger effect = lower value 0.982 | locus YJL187C, strain SWE1 (second series), stronger effect = lower value 0.983 | locus YJL187C, strain SWE1, stronger effect = lower value 1.02 | locus YJR043C, strain POL32, stronger effect = lower value 0.983 | locus YJR066W, strain TOR1, stronger effect = lower value 0.953
